Source: PubChem (National Center for Advancing Translational Sciences (NCATS))
The list is not random: actives were taken first. Their share in the collection is about 7.4%.
SMN2 splice up = qHTS Assay for Enhancers of SMN2 Splice Variant Expression; HEK293 SMN2-luciferase splicing reporter, luminescence, 30-36 h; Potency, µM (doses to about 46.1 µM), most hits filed as activators; actives 2.8% (n = 210,000); also: nearly all actives have a fitted effect of over 55% in size
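HEK293 cells carry an SMN2 minigene-luciferase reporter in which exon 7 inclusion puts luciferase in frame. Cells were seeded at 2000 cells/well, attached for 10-12 hours, then exposed to compounds for 30-36 hours at 37C before ONE-Glo luminescence.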
NPC1 promoter act = qHTS Assay for NPC1 Promoter Activators | Potency, µM (titrated, usually from 9.22 µM), usual class: activators | actives 2.4% (n = 320,000) | AID 485313, 2010 | Huh7 NPC1 promoter luciferase reporter, 24 h; also: nearly all actives have a fitted effect of over 60% in size
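Huh7 cells stably carrying NPC1 promoter–luciferase, plated in Opti-MEM with 10% FBS for 2 h, were exposed to compound in DMSO for 24 h at 37 °C; luciferase reagent was added for 10 min and luminescence read.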
FLuc counter = qHTS profiling assay for firefly luciferase inhibitor/activator using purifed enzyme and Km concentrations of substrates (counterscreen for miR-21 project); Luciferin 4-monooxygenase (Photinus pyralis), P08659; purified FLuc, Km substrates, luminescence inhibition; Potency, µM (highest dose often 57.5 µM), hits mostly inhibitors; actives 6.9% (n = 360,000); also: nearly all actives have a fitted effect of over 55% in size
Target sequence (P08659 whole entry, looked up): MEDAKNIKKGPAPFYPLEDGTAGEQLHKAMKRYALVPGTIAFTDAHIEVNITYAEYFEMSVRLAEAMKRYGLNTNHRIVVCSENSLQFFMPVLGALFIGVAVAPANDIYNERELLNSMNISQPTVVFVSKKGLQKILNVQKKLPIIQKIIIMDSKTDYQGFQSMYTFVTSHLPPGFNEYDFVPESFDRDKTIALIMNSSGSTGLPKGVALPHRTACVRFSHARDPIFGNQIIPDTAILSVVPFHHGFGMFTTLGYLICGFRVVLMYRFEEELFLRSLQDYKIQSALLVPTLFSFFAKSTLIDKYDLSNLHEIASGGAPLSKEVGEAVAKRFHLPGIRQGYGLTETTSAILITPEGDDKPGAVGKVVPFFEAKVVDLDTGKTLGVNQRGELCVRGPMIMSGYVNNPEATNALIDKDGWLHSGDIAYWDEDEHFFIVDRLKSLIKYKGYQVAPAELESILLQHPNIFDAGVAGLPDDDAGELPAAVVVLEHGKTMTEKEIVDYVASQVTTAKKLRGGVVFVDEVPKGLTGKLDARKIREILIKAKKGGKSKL
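Purified P. pyralis luciferase, 10 nM final, with Km-level 10 uM D-luciferin and 10 uM ATP in 50 mM Tris acetate pH 7.5, 10 mM Mg acetate, 0.01% Tween-20, 0.05% BSA; 6-point qHTS titration about 60 µM downward; luminescence read.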
ELG1 genotox = qHTS screen for small molecules that induce genotoxicity in human embryonic kidney (HEK293T) cells expressing luciferase-tagged ELG1; Potency, µM (series often up to 46 µM), usual class: activators; AID 504466, 2011; HEK293T ELG1-luciferase reporter, luminescence, 16 h; actives 1.3% (n = 330,000); also: nearly all actives have a fitted effect of over 60% in size
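Luminescence read-out: rising ELG1-luciferase signal, reflecting elevated ELG1 protein under genetic stress, flags genotoxic compounds. Cells were treated for 16 hr at 37 °C before ONE-Glo detection.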
Rab9 promoter act = qHTS Assay for Rab9 Promoter Activators. AID 485297, 2010. Huh7 Rab9 promoter-luciferase reporter, luminescence, 24 h. actives 2.8% (n = 320,000). Potency, µM (highest dose often 9.22 µM), actives largely listed as activators; also: nearly all actives have a fitted effect of over 60% in size
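Using Huh7 cells stably transfected with Rab9 promoter–luciferase, compounds were incubated 24 h at 37 °C, 5% CO2; luciferase luminescence was read 10 min after reagent addition.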
Large screens that a line does not name were inactive. Calls follow the shape of the dose curve; as a rule, active = well fitted curve in the direction sought with a large enough effect; inconclusive = small, poorly fitted or top-dose-only effect, or another doubt; inactive = no such curve, though single readings can be large; an effect the other way counts as inactive or inconclusive.

O=c1[nH]c(=O)n(-c2ccc(F)cc2)c(O)c1/C=C1\C=Nc2ccccc21	none (no result: SMN2 splice up)
CCCCc1nn2c(=O)cc(COC(=O)Cc3ccccc3)nc2s1	none (no result: SMN2 splice up, NPC1 promoter act, ELG1 genotox, Rab9 promoter act)
CN1C(=O)C(=Cc2ccc(N3CCOCC3)o2)C(=O)N(C)C1=O	SMN2 splice up inconclusive, FLuc counter inconclusive
Cc1ccc2scc(N3CCN(C)CC3)c(=O)c2c1	FLuc counter 12µM (no result: SMN2 splice up, NPC1 promoter act, ELG1 genotox, Rab9 promoter act)
COc1ccc(-c2cc(=NCCCCCC(=O)O)c3cc(C)ccc3o2)cc1	ELG1 genotox inconclusive
COc1ccc(NC2CC(=O)N(C(C)C)C2=O)cc1 (stereo not given)	SMN2 splice up 16µM, NPC1 promoter act inconclusive, FLuc counter 15µM, ELG1 genotox 4.1µM, Rab9 promoter act 3.2µM
COc1ccc(-c2cc(=Nc3cccc(C(=O)O)c3)c3cc(C)ccc3o2)cc1	FLuc counter 9.5µM, ELG1 genotox 5.8µM, Rab9 promoter act inconclusive (no result: SMN2 splice up)
c1ccc(OP(Oc2ccccc2)Oc2ccccc2)cc1	none (no result: NPC1 promoter act, FLuc counter, ELG1 genotox, Rab9 promoter act)
CN1C(=O)C(=Cc2ccc(N3CCCCCC3)o2)C(=O)N(C)C1=S	NPC1 promoter act inconclusive, FLuc counter 11µM, ELG1 genotox inconclusive, Rab9 promoter act inconclusive
CCOc1ccc(C(=O)Nc2cccc(C(=O)OCc3cc(=O)n4nc(C5CC5)sc4n3)c2)cc1	FLuc counter 1.9µM (no result: SMN2 splice up, NPC1 promoter act, ELG1 genotox, Rab9 promoter act)
O=c1[nH]c(=O)n(Cc2ccccc2)c(O)c1/C=C1\C=Nc2ccccc21	none
C[C@@H]1[C@@H](C)N1C[C@H](O)Cn1ccnc1[N+](=O)[O-] (stereo not given in full)	none (no result: NPC1 promoter act, FLuc counter, ELG1 genotox, Rab9 promoter act)
COC(=O)c1cn(S(=O)(=O)c2ccccc2)c2ccccc12	FLuc counter inconclusive (no result: SMN2 splice up)
CCCCSc1nc2c(cnn2-c2ccccc2)c(=O)n1N	SMN2 splice up 10µM, NPC1 promoter act 2.8µM, FLuc counter 6.7µM, ELG1 genotox inconclusive, Rab9 promoter act 1.8µM
C(=NC1CCCCC1)=NC1CCCCC1	none (no result: NPC1 promoter act, FLuc counter, ELG1 genotox, Rab9 promoter act)
CC(Cc1ccccc1)NC(=O)C(c1ccc(N)cc1)c1ccc(N)cc1 (stereo not given)	none (no result: SMN2 splice up)
O=c1[nH]c(=O)n(CC2CCCO2)c(O)c1/C=C1\C=Nc2ccccc21 (stereo not given)	FLuc counter 17µM
O=c1[nH]c(=O)n(-c2ccccc2F)c(O)c1/C=C1\C=Nc2ccccc21	FLuc counter 17µM (no result: SMN2 splice up)
CN(CC(=O)N1CCc2ccccc21)S(=O)(=O)c1cccs1	SMN2 splice up 11µM, NPC1 promoter act 2.8µM, FLuc counter 12µM, ELG1 genotox 10µM, Rab9 promoter act 3.5µM
COc1c(C(C)(C)C)cc([N+](=O)[O-])c(C)c1[N+](=O)[O-]	none (no result: NPC1 promoter act, FLuc counter, ELG1 genotox, Rab9 promoter act)
Cc1nc2ccc(NC(=O)c3ccc(Cl)s3)cc2s1	SMN2 splice up 14µM, NPC1 promoter act 3.2µM, FLuc counter inconclusive, ELG1 genotox 9.2µM, Rab9 promoter act 1.6µM
